In the supplement of paper PMC7057948, “A genome-wide approach for identification and characterisation of metabolite-inducible systems” (Nature Communications, 2020):

How the values were obtained:
Conditions in all cases: inducer concentration 5 mM; 6 h; Cupriavidus necator H16; minimal medium + 0.4% gluconate
[1] = tested on: AcoR/P_H16_RS19445 acetoin biosensor (pEH052); test: relative induction of RFP reporter vs primary effector; higher = stronger activation
Experimental: (§1)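 Orthogonality screen of 21 primary inducers against 21 transcription factor/inducible promoter–mRFP biosensors in C. necator H16 in minimal medium, robotic 96-well format, 5 mM inducer, 30 °C. OD-normalised RFP fluorescence was read 6 h later and expressed as relative induction (%) = 100 × (FL compound − FL uninduced)/(FL primary inducer − FL uninduced); mean of n=4. Cognate pairs (100% by definition) omitted.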

[2] = tested on: AraC/P_araBAD L-arabinose biosensor (pEH176); test: as above
Experimental: as §1

[3] = tested on: BadR/P_H16_RS27200 cyclohexanecarboxylate biosensor (pEH159); test: as above
Experimental: as §1

[4] = tested on: BenM/P_H16_RS09790 benzoate biosensor (pEH148); test: as above
Experimental: as §1

[5] = tested on: FdsR/P_H16_RS03165 formate biosensor (pEH134); test: as above
Experimental: as §1

[6] = tested on: GabR/P_H16_RS23655 GABA biosensor (pEH256); test: as above
Experimental: as §1

[7] = tested on: NahR/P_H16_RS08125 salicylate biosensor (pEH042); test: as above
Experimental: as §1

[8] = tested on: OapR/P_H16_RS01330 beta-alanine biosensor (pEH147); test: as above
Experimental: as §1

[9] = tested on: PcaQ/P_H16_RS30145 3,4-dihydroxybenzoate biosensor (pEH161); test: as above
Experimental: as §1

[10] = tested on: PhgR/P_H16_RS05530 phenylglyoxylate biosensor (pEH155); test: as above
Experimental: as §1

[11] = tested on: SauR/P_H16_RS13695 sulfonatoacetate biosensor (pEH157); test: as above
Experimental: as §1

[12] = tested on: TtdR/P_H16_RS10665 tartrate biosensor (pEH083); test: as above
Experimental: as §1

[13] = tested on: XdhR/P_H16_RS05055 xanthine biosensor (pEH154); test: as above
Experimental: as §1

[14] = tested on: heterologous L-rhamnose-inducible system; test: as above
Experimental: as §1

[15] = tested on: heterologous acrylate-inducible system; test: as above
Experimental: as §1

[16] = tested on: heterologous cumate-inducible system; test: as above
Experimental: as §1

[17] = tested on: heterologous itaconate-inducible system; test: as above
Experimental: as §1

[18] = tested on: AcoR/P_H16_RS19445 acetoin biosensor (pEH052); test: relative induction of RFP reporter vs primary effector (background-corrected); higher = stronger activation of the biosensor
Experimental: (§2)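 C. necator H16 strains, each carrying one of 21 transcription factor/inducible promoter–mRFP biosensor plasmids, were grown in minimal medium in 96-well plates (robotic platform). Each was exposed to 46 structurally or metabolically related compounds at 5 mM at 30 °C. OD-normalised RFP fluorescence was read 6 h later and expressed as relative induction (%) = 100 × (FL compound − FL uninduced)/(FL primary inducer − FL uninduced); mean of n=4.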

[19] = tested on: AraC/P_araBAD L-arabinose biosensor (pEH176); test: as above
Experimental: as §2

[20] = tested on: BenM/P_H16_RS09790 benzoate biosensor (pEH148); test: as above
Experimental: as §2

[21] = tested on: FdsR/P_H16_RS03165 formate biosensor (pEH134); test: as above
Experimental: as §2

[22] = tested on: GabR/P_H16_RS23655 GABA biosensor (pEH256); test: as above
Experimental: as §2

[23] = tested on: HpdR/P_H16_RS18295 3-hydroxypropanoate biosensor (pEH010); test: as above
Experimental: as §2

[24] = tested on: KynR/P_H16_RS14030 L-kynurenine biosensor (pEH136); test: as above
Experimental: as §2

[25] = tested on: NahR/P_H16_RS08125 salicylate biosensor (pEH042); test: as above
Experimental: as §2

[26] = tested on: OapR/P_H16_RS01330 beta-alanine biosensor (pEH147); test: as above
Experimental: as §2

[27] = tested on: PcaQ/P_H16_RS30145 3,4-dihydroxybenzoate biosensor (pEH161); test: as above
Experimental: as §2

[28] = tested on: PhgR/P_H16_RS05530 phenylglyoxylate biosensor (pEH155); test: as above
Experimental: as §2

[29] = tested on: PhhR/P_H16_RS18365 L-phenylalanine biosensor (pEH137); test: as above
Experimental: as §2

[30] = tested on: SauR/P_H16_RS13695 sulfonatoacetate biosensor (pEH157); test: as above
Experimental: as §2

[31] = tested on: TtdR/P_H16_RS10665 tartrate biosensor (pEH083); test: as above
Experimental: as §2

[32] = tested on: XdhR/P_H16_RS05055 xanthine biosensor (pEH154); test: as above
Experimental: as §2

[33] = tested on: heterologous inducible system pEH002 (rhamnose/acrylate/cumate/itaconate set); test: as above
Experimental: as §2

[34] = tested on: heterologous inducible system pEH020 (rhamnose/acrylate/cumate/itaconate set); test: as above
Experimental: as §2

[35] = tested on: heterologous inducible system pEH040 (rhamnose/acrylate/cumate/itaconate set); test: as above
Experimental: as §2

[36] = tested on: heterologous inducible system pEH086 (rhamnose/acrylate/cumate/itaconate set); test: as above
Experimental: as §2

[37] = tested on: HpdA/P_H16_RS24175 L-tyrosine biosensor (pEH158); test: relative induction of RFP reporter vs primary effector; higher = stronger activation
Experimental: as §1
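Wherever relative induction of RFP reporter vs primary effector (background-corrected) is given: RFP excited at 585 nm with emission read at 620 nm, culture medium blanks subtracted from fluorescence and absorbance prior to normalisation.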

Structure (SMILES): N[C@@H](Cc1ccc(O)cc1)C(=O)O [L-tyrosine]
- relative induction of RFP reporter [1]: -2.55%
- relative induction of RFP reporter [2]: 0.00497%
- relative induction of RFP reporter [3]: 0.136%
- relative induction of RFP reporter [4]: -0.0654%
- relative induction of RFP reporter [5]: -2.95%
- relative induction of RFP reporter [6]: -2.3%
- relative induction of RFP reporter [7]: 0.00647%
- relative induction of RFP reporter [8]: -1.24%
- relative induction of RFP reporter [9]: 0.392%
- relative induction of RFP reporter [10]: -0.239%
- relative induction of RFP reporter [11]: 0.00275%
- relative induction of RFP reporter [12]: 1.67%
- relative induction of RFP reporter [13]: -1.38%
- relative induction of RFP reporter [14]: 0.00824%
- relative induction of RFP reporter [15]: -2.03%
- relative induction of RFP reporter [16]: -2.72%
- relative induction of RFP reporter [17]: 0.264%

Structure (SMILES): CC(N)CC(=O)O (stereo unspecified) [3-aminobutanoate]
- relative induction of RFP reporter [18]: 0.0935%
- relative induction of RFP reporter [19]: -0.0347%
- relative induction of RFP reporter [20]: 0.00428%
- relative induction of RFP reporter [21]: -2.98%
- relative induction of RFP reporter [22]: -1.28%
- relative induction of RFP reporter [23]: -0.191%
- relative induction of RFP reporter [24]: -0.097%
- relative induction of RFP reporter [25]: 0.00216%
- relative induction of RFP reporter [26]: 57.8%
- relative induction of RFP reporter [27]: 0.0297%
- relative induction of RFP reporter [28]: 0.0503%
- relative induction of RFP reporter [29]: -0.0355%
- relative induction of RFP reporter [30]: -0.0365%
- relative induction of RFP reporter [31]: 0.625%
- relative induction of RFP reporter [32]: 0.412%
- relative induction of RFP reporter [33]: 0.0041%
- relative induction of RFP reporter [34]: -0.315%
- relative induction of RFP reporter [35]: 0.21%
- relative induction of RFP reporter [36]: 0.139%

Structure (SMILES): OC1OC[C@H](O)[C@H](O)[C@H]1O (mixture of isomers) [L-arabinose]
- relative induction of RFP reporter [1]: -0.298%
- relative induction of RFP reporter [3]: -0.67%
- relative induction of RFP reporter [4]: -0.0174%
- relative induction of RFP reporter [5]: -1.73%
- relative induction of RFP reporter [6]: -0.944%
- relative induction of RFP reporter [37]: 0.0304%
- relative induction of RFP reporter [7]: -0.0109%
- relative induction of RFP reporter [8]: -0.0273%
- relative induction of RFP reporter [9]: -0.0772%
- relative induction of RFP reporter [10]: -0.169%
- relative induction of RFP reporter [11]: -0.00743%
- relative induction of RFP reporter [12]: -0.392%
- relative induction of RFP reporter [13]: -0.221%
- relative induction of RFP reporter [14]: 0.00935%
- relative induction of RFP reporter [15]: -0.681%
- relative induction of RFP reporter [16]: -0.337%
- relative induction of RFP reporter [17]: 0.00235%

Structure (SMILES): N[C@@H](Cc1ccccc1)C(=O)O [L-phenylalanine]
- relative induction of RFP reporter [1]: -1.77%
- relative induction of RFP reporter [2]: -0.0146%
- relative induction of RFP reporter [3]: -0.263%
- relative induction of RFP reporter [4]: -0.0737%
- relative induction of RFP reporter [5]: -4.81%
- relative induction of RFP reporter [6]: -2.3%
- relative induction of RFP reporter [37]: 57.7%
- relative induction of RFP reporter [7]: 0.00484%
- relative induction of RFP reporter [8]: -1.24%
- relative induction of RFP reporter [9]: -0.267%
- relative induction of RFP reporter [10]: -0.485%
- relative induction of RFP reporter [11]: -0.0265%
- relative induction of RFP reporter [12]: 0.153%
- relative induction of RFP reporter [13]: -1.38%
- relative induction of RFP reporter [14]: 0.00514%
- relative induction of RFP reporter [15]: -1.94%
- relative induction of RFP reporter [16]: -2.37%
- relative induction of RFP reporter [17]: -0.26%
